# The supplement of paper PMC10981050
# Several values for one entry are separate records, joined by “and”; a condition that tells them apart may be missing. Identical values can stand only once. Counter-ions that a name gives are not always drawn.
# Assays:
# Assay in all cases: cell viability relative to vehicle control; higher = less cytotoxic
# Details in all cases: 10 µM
# K562 = test system: K562
# In short: (§1)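 Screening covered the Selleck bioactive, kinase and epigenetic probe libraries, less identity-inconsistent compounds, on CRISPR-edited mutant clones and isogenic wild-type clones of four leukaemia lines. Cells, at 2000 per well in 50 µL medium, received a single 10 µM acoustically dispensed dose. After 48 h the supernatant was removed and CellTiter-Glo luminescence was read. Viability was analysed in Genedata Screener as percent of the on-plate vehicle control.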
# MARIMO = test system: MARIMO
# In short: as §1
# MOLM14 = test system: MOLM14
# In short: as §1
# OCI-AML2 = test system: OCI-AML2
# In short: as §1
SMILES,cell viability (K562; SRSF2 genotype: SRSF2 P95H/wt),cell viability (K562; SRSF2 genotype: SRSF2 wt/wt),cell viability (MARIMO; SRSF2 genotype: SRSF2 P95H/wt),cell viability (MARIMO; SRSF2 genotype: SRSF2 wt/wt),cell viability (MOLM14; SRSF2 genotype: SRSF2 P95H/wt),cell viability (MOLM14; SRSF2 genotype: SRSF2 wt/wt),cell viability (OCI-AML2; SRSF2 genotype: P95H/wt),cell viability (OCI-AML2; SRSF2 genotype: wt/wt)
CCN(c1cc(-c2ccc(CN3CCOCC3)cc2)cc(C(=O)NCc2c(C)cc(C)[nH]c2=O)c1C)C1CCOCC1 [Tazemetostat (EPZ-6438)],92.9% and 95%,94.2%,93.3%,102%,89.5%,93.3%,105%,99.6%
CCCOC(=O)c1cc(O)c(O)c(O)c1 [Propyl gallate],96.2% and 91%,94.7%,81.8%,99.1%,97.6%,106%,98.2%,97.5%
Cc1c(C(=O)Nc2ccc(N3CCC(N4CCOCC4)CC3)c(C#N)c2)cnn1-c1ccc(Cl)cc1,8.99% and 14.7%,47.6%,6.27%,12.2%,11%,1.97%,8.8%,11.4%
C=C1/C(=C\C=C2/CCC[C@]3(C)[C@@H]([C@H](C)CCCC(C)C)CC[C@@H]23)C[C@@H](O)C[C@@H]1O [Alfacalcidol],90.3% and 95.4%,99.1%,82.5%,82.5%,84.9%,94.2%,98.7%,110%
CC1(C)CC[C@]2(C)CC[C@]3(C)C(=CC[C@@H]4[C@@]5(C)CC[C@@H](O)[C@](C)(C(=O)O)[C@@H]5CC[C@]43C)[C@@H]2C1,97.6% and 95.5%,97.8%,97.8%,108%,102%,103%,94.4%,96.1%
CC1OC(OC2C(CO)OC(OCC3OC(OC(=O)C45CCC(C)(C)CC4C4=CCC6C7(C)CCC(OC8OCC(O)C(O)C8O)C(C)(CO)C7CCC6(C)C4(C)CC5)C(O)C(O)C3O)C(O)C2O)C(O)C(O)C1O (stereo not given) [Hederacoside D],98.3% and 104%,101%,95.7%,103%,105%,99.3%,97%,103%
CCCCCCNC(=O)Nc1ccc(S(=O)(=O)Nc2ccc(CCNC[C@H](O)COc3ccc(O)cc3)cc2)cc1,72.8% and 83.3%,82.8%,89.2%,91.4%,75.5%,75.4%,74.2%,71%
COc1cc2nc(N3CCN(C(=O)C4CCCO4)CC3)nc(N)c2cc1OC (stereo not given) [Terazosin HCl Dihydrate],101% and 95.7%,97%,101%,105%,99.1%,96.2%,94.8%,103%
O=C(O)C=C(CC(=O)O)C(=O)O [cis-Aconitic acid],109% and 108%,101%,102%,113%,102%,103%,97.9%,106%
CC(C)(C)c1cc(O)c(C(C)(C)C)cc1O,97% and 97.5%,95.7%,73.4%,92.5%,88.8%,93.5%,86.2%,93.3%
CN1CCC[C@H]1c1cccnc1 [nicotine ditartrate],101% and 97.3%,97.6%,105%,117%,99.1%,101%,95.6%,106%
N[C@@H]1CCCCN(c2c(F)cc3c(=O)c(C(=O)O)cn(C4CC4)c3c2Cl)C1 [Besifloxacin HCl (Besivance)],97.5% and 91.4%,99.9%,99.3%,96.6%,97.6%,98.3%,121%,95.6%
O=S(=O)(O)Oc1ccc(C(c2ccc(OS(=O)(=O)O)cc2)c2ccccn2)cc1 [Sodium Picosulfate],103% and 102%,108%,106%,112%,103%,104%,104%,101%
O=c1ccn([C@@H]2O[C@H](CO)[C@@H](O)[C@H]2O)c(=O)[nH]1 [Uridine],105% and 90%,94.1%,81.2%,92.2%,82.8%,90%,78.3%,92.8%
Clc1ccc(COC(Cn2ccnc2)c2ccc(Cl)cc2Cl)c(Cl)c1 (stereo not given) [Miconazole nitrate],68.8% and 61.8%,67.2%,70%,76.1%,57.4%,64.3%,66.2%,63.4%
CC(C)c1ccc(C=O)cc1 [4-Isopropylbenzaldehyde],94.1% and 90.8%,92.4%,94.5%,99.9%,86.2%,94.9%,89.9%,93.4%
CN(C)CCC(c1ccc(Br)cc1)c1ccccn1 (stereo not given) [Brompheniramine hydrogen maleate],95.3% and 97.4%,91.3%,86.2%,90.7%,101%,98.8%,112%,109%
O=C(O)c1ccc(C=C2SC(=S)N(c3cccc(C(F)(F)F)c3)C2=O)cc1,94.1% and 97.2%,95.1%,94.3%,105%,90.2%,99.7%,95.5%,97.9%
CCCCCCCCCCCCc1ccc(S(=O)(=O)Nc2nncs2)cc1,107% and 104%,102%,105%,109%,105%,106%,98.7%,111%
C=C1C2CCC(C2)C1(C)CCC=C(C)CO (stereo not given) [Santalol],106% and 103%,98.6%,105%,94.3%,106%,104%,102%,101%
